nsP2pro inh = CHIKV nsP2 protease inhibition, primary qHTS | actives 1.1% (n = 31,000) | FRET peptide cleavage, nsP2pro, fluorescence 1 h | Potency, µM (series often up to 24.9 µM), for inactives: top-dose activity change, negative = inhibition, actives largely listed as inhibitors | AID 1964107; also: nearly all actives have a fitted effect of over 60% in size
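Purified recombinant nsP2pro (150 nM final) in 10 mM Tris-HCl pH 8.0 with 0.01% Tween 20 was preincubated 15 min at room temperature with compound (7 concentrations, up to 25 uM). FRET peptide 2 substrate (2.5 uM final) was then added; fluorescence was read after 1 h.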
CHIKV nsP2 cell = secondary cell-based test for CHIKV nsP2 protease inhibitors; Potency, µM (highest dose often 51.1 µM), inactives show at the highest dose activity change, negative = inhibition, usual class: inhibitors; AID 1964100; cell-based CHIKV nsP2 protease reporter assay; shares compounds with nsP2pro inh; actives 10% (n = 450); also: nearly all actives have a fitted effect of over 70% in size
CHIKV NSP2 FL = inhibits full-length CHIKV NSP2 enzyme. Potency, µM (doses to about 50.7 µM), for inactives: at the highest dose activity change, negative = inhibition, usual class: inhibitors. Full-length CHIKV NSP2 protease enzymatic counterscreen. AID 1964101. actives 39% (n = 410). shares compounds with nsP2pro inh; also: nearly all actives have a fitted effect of over 65% in size
Furin counterscr = human furin inhibition, counterscreen for nsP2pro inhibitors | shares compounds with nsP2pro inh | Recombinant human furin enzymatic counterscreen, fluorogenic substrate | Potency, µM (series often up to 50.6 µM), without a hit: top-dose activity change, negative = inhibition, actives largely listed as inhibitors | actives 6% (n = 410) | AID 1964102
nsP2 NS23 pep = nsP2pro inhibition on native NS2/3 peptide substrate; AID 1964103; actives 34% (n = 410); Potency, µM (highest dose often 51 µM), inactives show top-dose activity change, negative = inhibition, hits mostly inhibitors; Purified CHIKV nsP2 protease, endogenous NS2/3 peptide cleavage; shares compounds with nsP2pro inh; also: nearly all actives have a fitted effect of over 55% in size
Papain counter = papain protease inhibition, counterscreen for nsP2pro inhibitors; shares compounds with nsP2pro inh; purified papain protease activity, enzymatic inhibition; Potency, µM (highest dose often 51 µM), inactives show top-dose activity change, negative = inhibition, actives largely listed as inhibitors; actives 5% (n = 410); AID 1964104
Target sequence (P00784 whole entry, looked up): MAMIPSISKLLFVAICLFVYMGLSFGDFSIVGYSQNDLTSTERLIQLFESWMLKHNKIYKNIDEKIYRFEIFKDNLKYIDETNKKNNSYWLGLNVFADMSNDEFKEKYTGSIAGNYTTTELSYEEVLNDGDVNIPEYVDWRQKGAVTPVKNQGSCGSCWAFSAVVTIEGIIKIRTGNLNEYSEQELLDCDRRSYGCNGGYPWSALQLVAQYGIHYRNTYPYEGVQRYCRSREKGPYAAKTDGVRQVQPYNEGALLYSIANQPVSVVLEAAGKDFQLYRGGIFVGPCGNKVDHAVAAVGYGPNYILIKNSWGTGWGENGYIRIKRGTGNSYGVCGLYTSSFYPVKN
nsP2pro confirm = confirmation of CHIKV nsP2 protease inhibitors; actives 43% (n = 410); AID 1964105; shares compounds with nsP2pro inh; Potency, µM (highest dose often 25.5 µM), for inactives: top-dose activity change, negative = inhibition, actives largely listed as inhibitors; CHIKV nsP2 protease enzymatic activity, qHTS; also: nearly all actives have a fitted effect of over 75% in size
HCV NS3 counter = inhibits HCV NS3/4A protease in an nsP2pro selectivity counterscreen | shares compounds with nsP2pro inh | HCV NS3/4A protease biochemical counterscreen | Potency, µM (top dose mostly 50.9 µM), actives largely listed as inhibitors | actives 20% (n = 410) | AID 1964106; also: nearly all actives have a fitted effect of over 55% in size
The depositor's hits bear a star; i = inactive; ? = inconclusive; . = no result shown; [ ] = another dose, or the depositor's remark. Shown is part of a subset that was picked to be rich in hits. Calls follow the shape of the full dose curve. % is scaled to controls: 0 for no effect and ±100 for the full control effect; potency is read from the fitted curve at half-maximal effect.

SMILES	nsP2pro inh	others
CCCC(=O)N1Cc2ccccc2NC(=O)C12CCNC2 (centres undefined)	-14%[39.2 µM]
CC(C)(C)n1nc(-c2ccc(Cl)cc2)c2c(N)ncnc21	19%
Cc1ccsc1[C@@H]1CCN(Cc2ccc(-c3ccn[nH]3)o2)C[C@H]1O	3.5µM*	CHIKV nsP2 cell=?;CHIKV NSP2 FL=?;Furin counterscr=0%;nsP2 NS23 pep=?;Papain counter=-3%;nsP2pro confirm=8µM*;HCV NS3 counter=?
Cc1ccc(C)c(N2CCN(c3ccc(NC(=O)c4cccs4)cc3C(=O)O)CC2)c1	5.6µM*	CHIKV nsP2 cell=4%;CHIKV NSP2 FL=?;Furin counterscr=-23%;nsP2 NS23 pep=16µM*;Papain counter=7%;nsP2pro confirm=8µM*;HCV NS3 counter=4.1µM*
COc1ccc(OC)c(S(=O)(=O)N2CCCOCCNC(=O)[C@@H]3CCCC[C@@H]32)c1	0%
COC(=O)c1c(NC(=O)CCCOc2ccc(C(C)(C)C)cc2)sc2c1CCC(C)C2 (centres undefined)	30%
CC(=O)N1CCN(c2nc3c(s2)CC(C(=O)Nc2cc(Cl)ccc2F)CC3)CC1 (centres undefined)	i
COc1ccc(O[C@@H]2O[C@H](CO)[C@H](O)[C@H](O)[C@H]2O)cc1	5%
COc1cc2c(cc1OC)-c1cc3ccc(OC)c(OC)c3c[n+]1CC2	.	CHIKV nsP2 cell=3%;CHIKV NSP2 FL=?;Furin counterscr=-23%;nsP2 NS23 pep=?;Papain counter=?;nsP2pro confirm=?;HCV NS3 counter=i
O=C(Cc1ccccc1)NCC1CCCCC(=O)N1 (centres undefined)	i
COc1cccc(-c2cc(C3CCN(C(=O)Nc4ccccc4C(F)(F)F)CC3)[nH]n2)c1	i
C#CCOc1cc(C2=Nn3c(nnc3-c3ccc(OCC(C)=O)cc3)SC2)ccc1OC	-1%
S=C(SSC(=S)N1CCCCC1)N1CCCCC1	2.5µM*	CHIKV nsP2 cell=13µM*;CHIKV NSP2 FL=15µM*;Furin counterscr=-2%;nsP2 NS23 pep=16µM*;Papain counter=-25%;nsP2pro confirm=3.6µM*;HCV NS3 counter=i
CC(C)c1ccccc1-c1ncc(F)c(NC2(c3ccc(-c4cccnc4)cc3)CC2)n1	0%
Cc1cc(NC(=O)c2ccco2)cc(-c2nc3ccccc3o2)c1O	-28%
CCN(CC)CCCNc1sc(S(=O)(=O)c2ccccc2)nc1S(=O)(=O)c1ccc(Cl)cc1	30%
O=C(NCC1CN(S(=O)(=O)c2cccnc2)CC12CCOCC2)N1CCCC1 (centres undefined)	-1%
N#Cc1ccc(-c2ccc(CNc3ccc(C4CCNCC4)cc3)o2)cc1	-8%
O=C1c2c(O)ccc(O)c2C(=O)c2c(NCCNCCO)ccc(NCCNCCO)c21	219%
O=C1CCCC2=C1C(c1[nH]ncc1Cl)NC(=NCCc1ccccc1)N2 (centres undefined)	-3%
O=S(=O)(Nc1nc2ccccc2s1)c1ccc(NCc2ccc(Br)cc2O)cc1	i
COc1ccc(C(=O)Nc2ccc(N(C)Cc3ccccc3)c(C(=O)O)c2)cc1	5µM*	CHIKV nsP2 cell=-7%;CHIKV NSP2 FL=5.2µM*;Furin counterscr=?;nsP2 NS23 pep=13µM*;Papain counter=-4%;nsP2pro confirm=8µM*;HCV NS3 counter=3.3µM*
CC(C)CCNC(=O)[C@H]1CN(Cc2ccccc2)C[C@H]1C(=O)O	2%
C[n+]1cc(NC(=O)c2cccc(C(=O)Nc3cc4ccccc4[n+](C)c3)n2)cc2ccccc21	-5%
Cc1nc(CNc2ncnc3ccc(-c4sc(C)nc4C)cc23)cs1	-1%
SMILES	nsP2pro inh	others
COc1ccc(OC)c(C(O)C(C)N)c1 (centres undefined)	0%
O=C(Nc1ccc(Cl)c(Cl)c1)Nc1cccc(-c2ccncc2)n1	5%
COc1ccc(S(=O)(=O)NC[C@H]2Cn3c(-c4ccc(Cl)cc4)cnc3CO2)cc1	i
Cn1c(=O)n(C)c2cc(N3CCCC3)c(NC(=O)Nc3ccccc3)cc21	-12%
Cc1c(C(=O)OCC2CCCCC2)[nH]c2c1C(=O)CC(c1ccc(F)cc1)C2 (centres undefined)	-24%
COc1ccc(C2Nc3ccccc3C(=O)N2Cc2cccs2)cc1COc1c(C)cc(NC(C)=O)cc1C (centres undefined)	-12%
C=C1C(=O)O[C@@H]2[C@H]3C(=C)[C@@H](O)C[C@H]3C(=C)C[C@@H](O)[C@@H]12	35%
O=C(c1ccc(F)cc1)n1nc(-c2ccc(Cl)cc2)nc1NCc1ccco1	-23%
Cc1ncc(CNC(=O)N(CCCl)N=O)c(N)n1	-2%
COc1cc(OC)cc(-c2ccc3c(-c4ccc(F)cc4)[nH]nc3n2)c1	21%
O=C(CCC1CCCC1)Nc1ccc(-c2nnc3n2CCCC3)cc1	5%
COc1ccccc1OC1(C(=O)O)CCN(Cc2ccc(-c3ccn[nH]3)o2)CC1	1µM*	CHIKV nsP2 cell=?;CHIKV NSP2 FL=?;Furin counterscr=-8%;nsP2 NS23 pep=0%;Papain counter=-3%;nsP2pro confirm=-23%;HCV NS3 counter=i
CC(=O)OC(C)(C)CCC(=O)[C@](C)(O)C1[C@H](O)C[C@@]2(C)C3CC=C4C(C[C@H](O)[C@@H](O)C4(C)C)[C@]3(C)C(=O)C[C@]12C (some centres undefined)	9%
Cc1nc(CCNc2ncnc3ccc(-c4ccc5c(c4)OCO5)cc23)cs1	i
